Assay results reported in PubChem BioAssay (NCI).
About 83,000 compounds went through this panel and 20% of them were active in at least one assay; those are over-represented in the sample as a whole.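 Single-concentration screen, 48 h exposure, 96-well plates. Endpoint: percent growth. Below 10 = active.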 Calls of active or inactive are those of the source.

Tests used:
Experiment in all cases: NCI-60 one-dose screen, 48 h (100 = growth as untreated, 0 = no growth, -100 = all killed)
Details in all cases: 10 µM unless noted
HCT-15 colon = system: HCT-15 colon
HT29 colon = system: HT29 colon
SNB-75 CNS = system: SNB-75 CNS
SNB-19 CNS = system: SNB-19 CNS
U251 CNS = system: U251 CNS
SK-MEL-5 melanoma = system: SK-MEL-5 melanoma
UACC-62 melanoma = system: UACC-62 melanoma
LOX IMVI melanoma = system: LOX IMVI melanoma
SK-MEL-28 melanoma = system: SK-MEL-28 melanoma

Measured: growth

NS(=O)(=O)c1ccc(CN=C2NC(=O)S/C2=C\c2ccc(Br)cc2)cc1
inactive: HCT-15 colon 103% | HT29 colon 105% | SNB-75 CNS 89.1% | SNB-19 CNS 97.7% | U251 CNS 97.9% | SK-MEL-5 melanoma 99.2% | UACC-62 melanoma 93.3% | LOX IMVI melanoma 100%

CN(C)S(=O)(=O)c1cccc(-c2nc3sc4c(c3c(=O)[nH]2)CCCC4)c1
active: SNB-75 CNS -12.3% | U251 CNS 1.85%
inactive: HCT-15 colon 115% | HT29 colon 19.5% | SNB-19 CNS 53.5% | SK-MEL-5 melanoma 77.3% | UACC-62 melanoma 71.1% | LOX IMVI melanoma 174% | SK-MEL-28 melanoma 82.2%

COc1ccc(-n2nc(C)c3c(Nc4ccc(NC(=O)Nc5ccc(Cl)c(C(F)(F)F)c5)cc4)ncnc32)cc1
inactive: SNB-19 CNS 13.5%
active: HCT-15 colon -9.82% | HT29 colon 1.57% | SNB-75 CNS -4.71% | U251 CNS -29.2% | SK-MEL-5 melanoma -44.7% | UACC-62 melanoma 4.84% | LOX IMVI melanoma -81.4% | SK-MEL-28 melanoma 4.78%

C=C1c2nc3ccccc3n2C=C(c2ccc(OC)cc2)N1Cc1ccccc1
inactive: HCT-15 colon 73.8% | HT29 colon 73.2% | SNB-75 CNS 109% | SNB-19 CNS 79.3% | U251 CNS 80.5% | SK-MEL-5 melanoma 87.1% | UACC-62 melanoma 88.6% | LOX IMVI melanoma 91.1% | SK-MEL-28 melanoma 119%

Cn1c(=O)[nH]c(=O)c2nc(CCC(=O)NCCC(=O)O)c(=O)[nH]c21
inactive: HCT-15 colon 106% | HT29 colon 106% | SNB-75 CNS 89% | SNB-19 CNS 104% | U251 CNS 98.2% | SK-MEL-5 melanoma 103% | UACC-62 melanoma 105% | LOX IMVI melanoma 98.6% | SK-MEL-28 melanoma 103%

CC(C)(C)N1CCC1CN (stereo unspecified)
inactive: HCT-15 colon 126% | HT29 colon 111% | SNB-75 CNS 87.4% | SNB-19 CNS 101% | U251 CNS 117% | SK-MEL-5 melanoma 136% | UACC-62 melanoma 112% | LOX IMVI melanoma 109% | SK-MEL-28 melanoma 105%

COc1cc2nnc3c4cccnc4[nH]c3c2cc1OC
inactive: HCT-15 colon 16% | SNB-75 CNS 51.2% | SNB-19 CNS 75.7% | SK-MEL-5 melanoma 93.5% | UACC-62 melanoma 30.8% | LOX IMVI melanoma 12.8% | SK-MEL-28 melanoma 47.6%
active: HT29 colon -2.61% | U251 CNS 1.26%

CC(=O)Nc1ccc(-n2c(O)c(/C=N/NC(=O)Cc3ccccc3Nc3c(Cl)cccc3Cl)sc2=S)cc1
inactive: HCT-15 colon 103% | HT29 colon 104% | SNB-75 CNS 89.6% | SNB-19 CNS 96.4% | U251 CNS 90.4% | SK-MEL-5 melanoma 96.2% | UACC-62 melanoma 95.4% | LOX IMVI melanoma 84.2% | SK-MEL-28 melanoma 111%

O=C1/C(=C/C(Cl)=C/c2ccccc2)SC(=S)N1CCc1ccc(O)cc1
active: HCT-15 colon 2.94% | HT29 colon 1.54% | SNB-19 CNS 6.88% | U251 CNS -58.3% | SK-MEL-5 melanoma -47.6% | UACC-62 melanoma -24.7% | LOX IMVI melanoma -79.2% | SK-MEL-28 melanoma -26%
inactive: SNB-75 CNS 17.3%

COc1nc2c(c(=O)n1C)CN(Cc1ccccc1)C=N2
inactive: HCT-15 colon 105% | HT29 colon 109% | SNB-75 CNS 78% | SNB-19 CNS 91.1% | U251 CNS 115% | SK-MEL-5 melanoma 111% | UACC-62 melanoma 116% | LOX IMVI melanoma 98.1% | SK-MEL-28 melanoma 108%

Cc1ccc(O)c(N2C(=NCc3ccco3)NS(=O)(=O)c3cnccc32)c1
inactive: HCT-15 colon 112% | HT29 colon 111% | SNB-75 CNS 106% | SNB-19 CNS 110% | U251 CNS 100% | SK-MEL-5 melanoma 118% | UACC-62 melanoma 96.7% | LOX IMVI melanoma 103% | SK-MEL-28 melanoma 107%

O=C(CCN1C(=O)/C(=C/c2ccc(Cl)cc2)SC1=S)NCCCN1CCOCC1
inactive: HCT-15 colon 98% | HT29 colon 105% | SNB-75 CNS 92.4% | SNB-19 CNS 101% | U251 CNS 102% | SK-MEL-5 melanoma 97.5% | UACC-62 melanoma 92.4% | LOX IMVI melanoma 99.7% | SK-MEL-28 melanoma 100%

O=c1c2c3c(sc2nc(N/N=C/c2cn(-c4ccccc4)nc2-c2ccc(Cl)cc2)n1Cc1ccccc1)CCCC3
inactive: HCT-15 colon 114% | HT29 colon 110% | SNB-75 CNS 102% | SNB-19 CNS 107% | U251 CNS 111% | SK-MEL-5 melanoma 104% | UACC-62 melanoma 94.7% | LOX IMVI melanoma 110% | SK-MEL-28 melanoma 112%

FC(F)(F)c1nc2c(NCc3ccc(-c4ccccc4)cc3)cccc2[nH]1
inactive: HCT-15 colon 68.4% | HT29 colon 84.4% | SNB-75 CNS 90.7% | SNB-19 CNS 117% | U251 CNS 66.6% | SK-MEL-5 melanoma 88.4% | UACC-62 melanoma 72.1% | LOX IMVI melanoma 82.4% | SK-MEL-28 melanoma 92.1%

O=C1OCC2=C1C(c1ccncc1)c1cc3c(cc1N2CCO)OCO3 (stereo unspecified)
inactive: HCT-15 colon 103% | HT29 colon 106% | SNB-75 CNS 95.7% | SNB-19 CNS 100% | U251 CNS 96.7% | SK-MEL-5 melanoma 98.6% | UACC-62 melanoma 94.9% | LOX IMVI melanoma 99.9% | SK-MEL-28 melanoma 102%

COc1cccc(/C=C2\SC(=Nc3ccc(NC(C)=O)cc3)NC2=O)c1OC
inactive: HCT-15 colon 96.5% | HT29 colon 116% | SNB-75 CNS 67.5% | SNB-19 CNS 97.7% | U251 CNS 93.1% | SK-MEL-5 melanoma 96.2% | UACC-62 melanoma 98% | LOX IMVI melanoma 95.7% | SK-MEL-28 melanoma 101%

NC(=O)c1cc(I)ccc1NC(=O)/C=C/c1ccccc1Cl
inactive: HCT-15 colon 17.8% | SNB-19 CNS 31.9% | U251 CNS 21.8% | UACC-62 melanoma 37.8% | LOX IMVI melanoma 50.7% | SK-MEL-28 melanoma 38%
active: HT29 colon 8.09% | SNB-75 CNS -14.5% | SK-MEL-5 melanoma 3.33%

CCOC(=O)c1sc2nc(-c3cccc(O)c3)nc(N3CCOCC3)c2c1C
inactive: HCT-15 colon 43.7% | HT29 colon 98.2% | SNB-75 CNS 21.1% | SNB-19 CNS 69.2% | U251 CNS 58.5% | SK-MEL-5 melanoma 52.7% | UACC-62 melanoma 71.8% | LOX IMVI melanoma 57.3% | SK-MEL-28 melanoma 63.7%

CCn1c(O)c(/C=N/NC(=O)C(C)c2ccc(CC(C)C)cc2)sc1=S (stereo unspecified)
active: SNB-75 CNS -2%
inactive: HCT-15 colon 17.6% | HT29 colon 10.1% | SNB-19 CNS 37.5% | U251 CNS 15.6% | SK-MEL-5 melanoma 17% | UACC-62 melanoma 46% | LOX IMVI melanoma 27.1% | SK-MEL-28 melanoma 69.6%

Cc1cc(C)nc(SC2=C(Nc3ccc(O)cc3)C(=O)N(Cc3ccccc3)C2=O)n1
inactive: HCT-15 colon 89.5% [40 µM] | HT29 colon 119% [40 µM] | SNB-75 CNS 89.8% [40 µM] | SNB-19 CNS 85.1% [40 µM] | U251 CNS 91.9% [40 µM] | SK-MEL-5 melanoma 82.4% [40 µM] | UACC-62 melanoma 68.4% [40 µM] | LOX IMVI melanoma 82.8% [40 µM] | SK-MEL-28 melanoma 112% [40 µM]

O=C(CCCCC(=O)N/N=C\c1ccccc1O)N/N=C\c1ccccc1O
inactive: HCT-15 colon 21% | HT29 colon 69.1% | SNB-75 CNS 69.6% | SNB-19 CNS 38.9% | U251 CNS 26.4% | UACC-62 melanoma 13.5% | LOX IMVI melanoma 26.2% | SK-MEL-28 melanoma 48.3%
active: SK-MEL-5 melanoma -14.9%

Cc1cc2nc3[nH]c4ccccc4c3nc2cc1C
inactive: HCT-15 colon 80.3% | HT29 colon 95.1% | SNB-75 CNS 51.2% | SNB-19 CNS 89.7% | U251 CNS 58.1% | SK-MEL-5 melanoma 88.9% | UACC-62 melanoma 90.3% | LOX IMVI melanoma 64.1% | SK-MEL-28 melanoma 90%

O=C1CC[C@H](c2ccc(O)c3c2C(=O)[C@@H]2O[C@@H]2C3=O)c2cccc(O)c21
active: HT29 colon -17.2% | LOX IMVI melanoma -62.6% | SK-MEL-28 melanoma -7.72%
inactive: HCT-15 colon 42.5% | SNB-75 CNS 81.3% | SNB-19 CNS 92% | U251 CNS 78.7% | SK-MEL-5 melanoma 92.6% | UACC-62 melanoma 39.4%

C=C(C)C(=O)Nc1ccc(NC(C)C)cc1
inactive: HCT-15 colon 125% | HT29 colon 114% | SNB-75 CNS 102% | SNB-19 CNS 105% | U251 CNS 123% | SK-MEL-5 melanoma 134% | UACC-62 melanoma 118% | LOX IMVI melanoma 114% | SK-MEL-28 melanoma 119%

CCN(CC)S(=O)(=O)c1ccc(OC)c(NC(=O)c2[nH]c(C)c3c2CCCCC3=O)c1
active: SNB-75 CNS 9.16% | SK-MEL-5 melanoma -21.8% | LOX IMVI melanoma 9.93%
inactive: HCT-15 colon 18.9% | HT29 colon 14.5% | SNB-19 CNS 45.2% | U251 CNS 43.6% | UACC-62 melanoma 16.2% | SK-MEL-28 melanoma 55.7%

CCOC(=O)c1csc(NC(=O)COc2cccc(/C=C3\CSc4ccccc4C3=O)c2)n1
inactive: HCT-15 colon 89% | SNB-19 CNS 81.3% | SK-MEL-5 melanoma 54.5% | UACC-62 melanoma 64.4% | SK-MEL-28 melanoma 89.3%
active: HT29 colon -34.2% | SNB-75 CNS -33.7% | U251 CNS -54.2% | LOX IMVI melanoma -93.9%

C=CCSSc1ncnc2c1ncn2C1OC(CO)C(O)C1O (stereo unspecified)
active: LOX IMVI melanoma 8.74%
inactive: HCT-15 colon 47.9% | HT29 colon 28.6% | SNB-75 CNS 39.7% | SNB-19 CNS 88.1% | U251 CNS 80% | SK-MEL-5 melanoma 61.1% | UACC-62 melanoma 18.4% | SK-MEL-28 melanoma 109%

Cc1ccc(OC(=O)c2ccc(Cl)cc2)cc1
inactive: HCT-15 colon 102% | HT29 colon 89.2% | SNB-75 CNS 77.1% | SNB-19 CNS 103% | U251 CNS 102% | SK-MEL-5 melanoma 103% | UACC-62 melanoma 94.7% | LOX IMVI melanoma 99.3% | SK-MEL-28 melanoma 106%
